MARV entry inh – Marburg virus entry inhibition; Potency, µM (series often up to 37.8 µM), inactives show at the top dose activity change, negative = inhibition, most hits filed as inhibitors; Marburg virus pseudotyped entry inhibition, cell reporter; AID 540276; hit rate 1.8% among 300,000; calls by dose curve; tested in HEK293 cells
FMDV inh – blocks foot and mouth disease virus. FMDV antiviral cell-based qHTS. hit rate 1.2% among 410,000. AID 1159524. Potency, µM (top dose mostly 57.9 µM), for inactives: at the top dose activity change, negative = inhibition, hits mostly inhibitors; calls by dose curve; tested in HEK293T cells; note: read-out not given here; nearly all actives have a fitted effect of over 45% in size
Lassa entry inh – inhibitors of Lassa virus binding or cell entry; Lassa virus pseudotype entry inhibition, cell reporter; hit rate 1.2% among 300,000; Potency, µM (highest dose often 37.9 µM), without a hit: at the top dose activity change, negative = inhibition, most hits filed as inhibitors; AID 540256; calls by dose curve; tested in HEK293 cells; note: nearly all actives have a fitted effect of over 50% in size
HCV inhibitor – blocks hepatitis C virus; Potency, µM (top dose mostly 41.8 µM), inactives show top-dose activity change, negative = inhibition, most hits filed as inhibitors; Huh7.5.1 HCVcc-Cre infection, luciferase reporter, 44 h; hit rate 3.4% among 340,000
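1,000 cells/well; 4 h culture; + compound; + HCVcc-Cre (~0.5 moi); 44 h; luciferase substrate, RT 15 min; read 15 sec.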
Sm TGR block – S. mansoni TGR enzyme inhibition; purified TGR, DTNB reduction, TNB absorbance 405 nm; Potency, µM (top dose mostly 114 µM), for inactives: at the top dose activity change, negative = inhibition, hits mostly inhibitors; hit rate 3% among 360,000; note: nearly all actives have a fitted effect of over 60% in size
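First, TGR (20 nM dispensed) and NADPH were mixed with compound. Second, a 15 min room-temperature incubation followed. Third, further NADPH and then DTNB were added to start the reaction. Finally, TNB absorbance was monitored kinetically.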
RE007 growth inh – less growth of the S. pombe RE007 Vpr strain; S. pombe RE007 Vpr strain, BacTiter-Glo ATP luminescence, 24 h; Potency, µM (highest dose often 92.2 µM), for inactives: top-dose activity change, negative = less growth, actives largely listed as inhibitors; hit rate 0.21% among 360,000; AID 651644; active = well fitted falling curve with a large enough effect; inconclusive = small, poorly fitted or top-dose-only effect; inactive = no such curve, though single readings can be large or run the other way; note: nearly all actives have a fitted effect of over 50% in size
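Fission yeast RE007 carrying one integrated HIV-1 vpr copy, seeded at OD 0.01 in PMG+AL medium with 23 nL pinned compound. Grown 24 h at 30 degrees; viability read by BacTiter-Glo luminescence after 5 min.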
An asterisk follows results filed as active; [ ] = remark or other dose. This is a sample that favours compounds with a hit; in the whole collection about 7.2% have one here. Unless noted, calls come from the whole dose curve; as a rule, active = well fitted curve in the direction sought with a large enough effect; inconclusive = small, poorly fitted or top-dose-only effect, or another doubt; inactive = no such curve, though single readings can be large; an effect the other way counts as inactive or inconclusive. % is set by controls: 0 for no effect and ±100 for the full control effect; potency is the fitted concentration of half-maximal effect.

Screening CCc1nc2c(OCCOc3ccccc3)cccn2c1N(C)C(=O)C1CC1 returned FMDV inh -4% and RE007 growth inh -29%.
`CC(C)C(NC(=O)/C(=C/c1ccco1)NC(=O)c1ccc(Br)o1)C(=O)O` (configuration not stated) gave FMDV inh 10%, HCV inhibitor 2%, Sm TGR block 35µM* and RE007 growth inh 2%.
Screening O=C1Cc2cc(S(=O)(=O)N3CCCCC3)cc3c2N1CCC3 returned FMDV inh 5%, Lassa entry inh -5%[46.1 µM] and Sm TGR block 14%.
For CC(C)Cn1c(N)c(C(=O)COC(=O)c2c(F)cccc2F)c(=O)n(C)c1=O the results were FMDV inh inconclusive, HCV inhibitor -30%, Sm TGR block 4% and RE007 growth inh -14%.
For CC(=O)c1cccc(NC(=O)C(C)n2c(=O)cc(-c3ccccc3)c3c(C)nn(C)c32)c1 (configuration not stated) the results were FMDV inh 3%, Lassa entry inh -24%[46.1 µM] and Sm TGR block -14%.
For COc1ccccc1CNC(=O)c1[nH]c(C)c(C(C)=O)c1C the results were FMDV inh 2%, HCV inhibitor -28%, Sm TGR block -10% and RE007 growth inh -5%.
For Cc1cc(O)c(C(c2ccc(F)cc2)N2CCCCC2)c(=O)n1Cc1ccco1 (configuration not stated) the results were FMDV inh -13%, Lassa entry inh 11%[46.1 µM] and Sm TGR block 20µM*.
`CC(=O)OC1CC(O)C(C)(C)C2CC(OC(C)=O)[C@]3(C)C(CC[C@@]4(C)C(c5ccoc5)OC(=O)C5OC534)[C@]12C` (some centres not stated) gave FMDV inh -11%.
CCC(=NCc1ccc2c(c1)OCO2)c1c(O)n(C2CCCCC2)c(=O)[nH]c1=O was read as MARV entry inh inconclusive, FMDV inh inconclusive, Lassa entry inh 13µM*, HCV inhibitor inconclusive, Sm TGR block -26% and RE007 growth inh 14%.
`O=C(COC(=O)c1n[nH]c2ccccc12)Nc1cccc(S(=O)(=O)N2CCOCC2)c1` gave MARV entry inh -13%[46.1 µM], FMDV inh 0%, Lassa entry inh 8%, HCV inhibitor -18%, Sm TGR block -2% and RE007 growth inh 16%.
For CN(CC(=O)Nc1ccc([N+](=O)[O-])cc1Br)Cc1c(F)cccc1Cl the results were FMDV inh -4%, HCV inhibitor 14µM*, Sm TGR block 17% and RE007 growth inh 4%.
Cc1ccc(C(C(=O)NC2CCCC2)N(Cc2cccnc2)C(=O)c2snc(C(N)=O)c2N)o1 (configuration not stated) was read as MARV entry inh -1%, FMDV inh -7%, Lassa entry inh -1%, HCV inhibitor 2%, Sm TGR block 45µM* and RE007 growth inh -11%.
`O=C(COc1ccc(Br)cc1CO)Nc1ccc(S(=O)(=O)N2CCCC2)cc1` gave MARV entry inh inconclusive, FMDV inh 35µM*, Lassa entry inh 0%, HCV inhibitor inconclusive, Sm TGR block -7% and RE007 growth inh -10%.
For CN(Cc1ccc(Cl)cc1)C(=O)c1ccc(S(=O)(=O)NCc2ccco2)cc1 the results were FMDV inh 26%, HCV inhibitor -27%, Sm TGR block -24% and RE007 growth inh -5%.
Screening COc1cc(NC(=O)c2cccc3c2C(=O)N(C2CCCCC2)C3)cc(OC)c1OC returned MARV entry inh inconclusive, FMDV inh inconclusive, Lassa entry inh inconclusive, HCV inhibitor 6.3µM*, Sm TGR block -3% and RE007 growth inh 2%.
`COc1ccc(C[C@@H]2OC3(C=CC(=O)C=C3)O[C@H]2Cc2ccc(OC)cc2)cc1` gave MARV entry inh 2.5µM*, FMDV inh 14µM*, Lassa entry inh inconclusive, HCV inhibitor 4µM* and RE007 growth inh 14%.
For Cc1ccc(C(=O)N2CCN(c3ccc(NC(=O)c4ccc5c(c4)OCCO5)cc3)CC2)cc1 the results were MARV entry inh inconclusive, FMDV inh 14µM*, Lassa entry inh inconclusive, HCV inhibitor 2.8µM*, Sm TGR block 9% and RE007 growth inh -4%.
Screening O=C1CC(=O)N(Cc2ccco2)C(=S)N1 returned MARV entry inh -2%, FMDV inh -18%, Lassa entry inh -15%, HCV inhibitor 12%, Sm TGR block 1.8µM* and RE007 growth inh 11%.
C=CCNC(=O)c1ccccc1NC(=O)C1CC(=O)N(C(C)C)C1 (configuration not stated) was read as MARV entry inh inconclusive, FMDV inh -9%, Lassa entry inh 5%, HCV inhibitor -18%, Sm TGR block 18µM* and RE007 growth inh 5%.
For COC(=O)CCCn1c(C)cc(C(=O)CCl)c1C the results were MARV entry inh inconclusive, FMDV inh 28µM*, Lassa entry inh inconclusive, HCV inhibitor inconclusive, Sm TGR block 7.9µM* and RE007 growth inh 26%.
`COc1ccc(Cn2nnnc2CN(Cc2cc3ccc(C)cc3[nH]c2=O)C2CCCC2)cc1` gave MARV entry inh inconclusive, FMDV inh -10%, Lassa entry inh inconclusive, HCV inhibitor 10µM*, Sm TGR block inconclusive and RE007 growth inh -11%.
COC1CCC(c2nnsc2N2C(=O)C3=C(CCCC3)C2=O)CC1 (configuration not stated) was read as MARV entry inh 10%[46.1 µM].
Screening COc1ccccc1OCc1ccc(C(=O)NC(C)(C)C)o1 returned MARV entry inh -8%, FMDV inh inconclusive, Lassa entry inh -4%, HCV inhibitor inconclusive, Sm TGR block inconclusive and RE007 growth inh -8%.
Screening OCCNc1nc(-c2ccccc2)nc2ccccc12 returned MARV entry inh -1%[46.1 µM], FMDV inh -21%, Lassa entry inh -25%, HCV inhibitor 7.9µM*, Sm TGR block 24% and RE007 growth inh -5%.
Screening O=S(=O)(c1cnc(Cl)c(Br)c1)N1CCc2ccccc21 returned MARV entry inh -1%[46.1 µM], FMDV inh -17%, Lassa entry inh 2%, HCV inhibitor -3%, Sm TGR block 18µM* and RE007 growth inh 21%.
O=C(c1cnccn1)N(Cc1cccs1)C1(C(=O)NC2CCCCC2)CCCCC1 was read as MARV entry inh 9%, FMDV inh 11%, Lassa entry inh inconclusive, HCV inhibitor -26%, Sm TGR block -4% and RE007 growth inh 74%.
